These results are taken from ChEMBL document CHEMBL2218924, “A broad activity screen in support of a chemogenomic map for kinase signalling research and drug discovery” (Biochem J, 2013).

For experiment [1], the target named is T1, Serine/threonine-protein kinase TBK1 (Homo sapiens) (UniProt Q9UHD2).
T1 sequence (whole entry): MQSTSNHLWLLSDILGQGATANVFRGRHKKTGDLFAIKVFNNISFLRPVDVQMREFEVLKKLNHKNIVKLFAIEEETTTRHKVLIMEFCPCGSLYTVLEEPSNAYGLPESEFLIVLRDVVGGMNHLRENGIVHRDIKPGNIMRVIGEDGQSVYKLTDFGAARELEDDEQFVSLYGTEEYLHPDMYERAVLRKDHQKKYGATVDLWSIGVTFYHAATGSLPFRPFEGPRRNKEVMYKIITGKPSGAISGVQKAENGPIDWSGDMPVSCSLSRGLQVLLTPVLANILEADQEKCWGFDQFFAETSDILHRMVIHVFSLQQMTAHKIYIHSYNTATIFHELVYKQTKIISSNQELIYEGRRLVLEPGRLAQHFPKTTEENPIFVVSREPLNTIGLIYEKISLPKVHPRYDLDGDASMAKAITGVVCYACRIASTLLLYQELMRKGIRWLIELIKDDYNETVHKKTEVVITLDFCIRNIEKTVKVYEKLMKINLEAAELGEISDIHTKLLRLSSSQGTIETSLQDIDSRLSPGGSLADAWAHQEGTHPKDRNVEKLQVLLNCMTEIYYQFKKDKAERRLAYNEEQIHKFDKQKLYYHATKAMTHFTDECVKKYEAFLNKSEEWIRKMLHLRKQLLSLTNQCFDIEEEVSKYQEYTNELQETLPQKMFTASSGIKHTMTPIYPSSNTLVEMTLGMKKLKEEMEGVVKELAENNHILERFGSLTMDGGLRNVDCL
Particulars: at 10 µM.

Experiment [2] deals with T2, TGF-beta receptor type-1 (Homo sapiens) (UniProt P36897).
T2 sequence (whole entry): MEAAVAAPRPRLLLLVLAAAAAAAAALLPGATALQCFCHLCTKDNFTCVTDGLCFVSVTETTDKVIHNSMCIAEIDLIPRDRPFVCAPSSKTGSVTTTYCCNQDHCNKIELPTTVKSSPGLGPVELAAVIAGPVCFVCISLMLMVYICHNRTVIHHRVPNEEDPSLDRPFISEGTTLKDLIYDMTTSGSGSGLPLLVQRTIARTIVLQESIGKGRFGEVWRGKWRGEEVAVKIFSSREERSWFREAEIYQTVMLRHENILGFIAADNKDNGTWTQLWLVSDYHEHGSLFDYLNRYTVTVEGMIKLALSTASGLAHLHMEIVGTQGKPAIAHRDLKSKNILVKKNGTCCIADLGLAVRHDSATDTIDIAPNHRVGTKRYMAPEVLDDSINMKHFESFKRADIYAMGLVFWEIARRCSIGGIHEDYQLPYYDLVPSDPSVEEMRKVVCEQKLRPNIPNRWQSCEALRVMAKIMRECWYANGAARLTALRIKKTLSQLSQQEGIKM
The note with it: at 1 µM.

The target of experiment [3] is T2, TGF-beta receptor type-1 (Homo sapiens). Particulars: at 10 µM.
For experiment [4], the target named is Insulin-like growth factor 1 receptor (Homo sapiens) (UniProt P08069). Particulars: at 1 µM.
For experiment [5] the target is unchanged. The note with it: at 10 µM.
Experiment [6] has as its target T3, Inhibitor of nuclear factor kappa-B kinase subunit alpha (Homo sapiens) (UniProt O15111).
T3 sequence (whole entry): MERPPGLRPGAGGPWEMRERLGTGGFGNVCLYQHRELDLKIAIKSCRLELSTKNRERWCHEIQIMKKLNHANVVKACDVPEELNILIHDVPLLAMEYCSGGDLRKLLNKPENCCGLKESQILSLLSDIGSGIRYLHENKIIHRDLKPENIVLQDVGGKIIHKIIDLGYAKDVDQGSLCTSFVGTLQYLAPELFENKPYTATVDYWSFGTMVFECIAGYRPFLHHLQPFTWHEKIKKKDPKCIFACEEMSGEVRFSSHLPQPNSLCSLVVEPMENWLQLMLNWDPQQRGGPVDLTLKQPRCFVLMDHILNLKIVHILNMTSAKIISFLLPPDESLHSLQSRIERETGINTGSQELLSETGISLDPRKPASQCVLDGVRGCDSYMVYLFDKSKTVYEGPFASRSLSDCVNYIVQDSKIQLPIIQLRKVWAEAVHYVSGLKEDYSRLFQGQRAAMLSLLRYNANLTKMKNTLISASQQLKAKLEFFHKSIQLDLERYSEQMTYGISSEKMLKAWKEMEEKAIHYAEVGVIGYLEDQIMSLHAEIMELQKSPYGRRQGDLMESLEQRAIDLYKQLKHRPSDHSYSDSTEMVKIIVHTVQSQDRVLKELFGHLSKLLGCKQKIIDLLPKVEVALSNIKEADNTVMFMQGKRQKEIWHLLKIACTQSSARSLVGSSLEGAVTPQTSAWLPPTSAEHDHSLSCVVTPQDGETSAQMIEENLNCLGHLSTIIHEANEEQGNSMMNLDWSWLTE
Particulars: at 1 µM.

In experiment [7] the target is T3, Inhibitor of nuclear factor kappa-B kinase subunit alpha (Homo sapiens). Particulars: at 10 µM.
In experiment [8] the target is T4, Inhibitor of nuclear factor kappa-B kinase subunit beta (Homo sapiens) (UniProt O14920).
T4 sequence (whole entry): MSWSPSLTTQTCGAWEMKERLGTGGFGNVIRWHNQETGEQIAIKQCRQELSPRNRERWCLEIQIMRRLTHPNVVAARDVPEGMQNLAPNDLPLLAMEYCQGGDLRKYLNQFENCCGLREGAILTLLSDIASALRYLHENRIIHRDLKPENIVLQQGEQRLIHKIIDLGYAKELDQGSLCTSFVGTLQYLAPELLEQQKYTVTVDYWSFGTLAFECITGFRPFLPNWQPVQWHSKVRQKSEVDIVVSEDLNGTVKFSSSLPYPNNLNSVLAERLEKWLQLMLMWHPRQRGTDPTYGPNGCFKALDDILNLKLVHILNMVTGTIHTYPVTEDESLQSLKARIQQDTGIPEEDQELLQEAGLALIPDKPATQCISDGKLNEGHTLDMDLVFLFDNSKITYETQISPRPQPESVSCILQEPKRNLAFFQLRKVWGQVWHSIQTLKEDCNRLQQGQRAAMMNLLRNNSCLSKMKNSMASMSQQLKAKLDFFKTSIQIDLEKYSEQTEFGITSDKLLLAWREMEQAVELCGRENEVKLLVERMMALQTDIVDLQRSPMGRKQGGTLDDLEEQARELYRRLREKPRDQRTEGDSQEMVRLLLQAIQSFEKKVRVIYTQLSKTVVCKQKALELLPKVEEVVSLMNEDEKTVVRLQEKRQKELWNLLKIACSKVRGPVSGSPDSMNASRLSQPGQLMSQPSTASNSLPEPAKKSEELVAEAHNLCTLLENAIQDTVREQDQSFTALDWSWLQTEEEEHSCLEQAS
Particulars: at 1 µM.

Experiment [9] concerns the target T4, Inhibitor of nuclear factor kappa-B kinase subunit beta (Homo sapiens). Particulars: at 10 µM.
Experiment [10] addresses Insulin receptor (Homo sapiens) (UniProt P06213). Particulars: at 1 µM.

The residual activity is the signal under treatment as a percentage of the control signal.

SMILES strings stand for the structures.

Insulin-like growth factor 1 receptor (Homo sapiens), sequence (P08069 31-736 limits assumed): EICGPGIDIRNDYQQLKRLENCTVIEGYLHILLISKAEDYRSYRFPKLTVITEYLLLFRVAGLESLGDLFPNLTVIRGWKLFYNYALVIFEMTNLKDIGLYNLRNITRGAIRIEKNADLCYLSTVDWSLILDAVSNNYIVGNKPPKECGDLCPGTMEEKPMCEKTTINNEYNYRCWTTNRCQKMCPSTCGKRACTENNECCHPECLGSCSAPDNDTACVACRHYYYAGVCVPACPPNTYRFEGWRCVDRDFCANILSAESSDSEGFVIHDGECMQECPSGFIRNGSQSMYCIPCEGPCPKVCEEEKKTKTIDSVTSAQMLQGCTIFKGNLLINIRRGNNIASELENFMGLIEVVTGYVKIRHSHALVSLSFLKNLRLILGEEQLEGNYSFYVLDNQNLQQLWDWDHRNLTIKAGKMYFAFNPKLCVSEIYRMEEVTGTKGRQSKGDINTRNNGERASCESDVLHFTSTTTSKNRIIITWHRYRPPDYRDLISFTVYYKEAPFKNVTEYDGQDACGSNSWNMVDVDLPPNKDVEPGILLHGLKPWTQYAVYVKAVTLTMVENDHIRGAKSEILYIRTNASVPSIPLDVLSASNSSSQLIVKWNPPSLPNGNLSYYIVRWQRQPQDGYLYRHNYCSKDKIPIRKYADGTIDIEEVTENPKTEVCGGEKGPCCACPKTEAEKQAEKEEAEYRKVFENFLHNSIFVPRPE
Insulin-like growth factor 1 receptor (Homo sapiens), sequence (P08069 741-1367 limits assumed): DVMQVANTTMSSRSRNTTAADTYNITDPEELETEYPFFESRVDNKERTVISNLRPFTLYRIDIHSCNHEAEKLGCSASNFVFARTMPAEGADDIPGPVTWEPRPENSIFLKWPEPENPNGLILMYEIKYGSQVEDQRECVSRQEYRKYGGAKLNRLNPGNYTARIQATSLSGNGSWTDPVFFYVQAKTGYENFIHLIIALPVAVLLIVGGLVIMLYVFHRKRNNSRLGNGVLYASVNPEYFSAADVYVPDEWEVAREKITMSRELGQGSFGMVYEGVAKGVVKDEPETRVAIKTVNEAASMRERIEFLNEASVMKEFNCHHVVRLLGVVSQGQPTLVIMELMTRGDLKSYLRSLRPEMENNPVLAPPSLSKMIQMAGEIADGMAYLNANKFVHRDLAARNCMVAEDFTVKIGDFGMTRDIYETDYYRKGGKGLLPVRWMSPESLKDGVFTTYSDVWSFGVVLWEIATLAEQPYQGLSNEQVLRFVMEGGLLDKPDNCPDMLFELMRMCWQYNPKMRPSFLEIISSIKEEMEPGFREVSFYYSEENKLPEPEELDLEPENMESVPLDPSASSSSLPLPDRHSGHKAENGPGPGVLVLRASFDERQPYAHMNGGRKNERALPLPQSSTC
Insulin receptor (Homo sapiens), sequence (P06213 28-758 limits assumed): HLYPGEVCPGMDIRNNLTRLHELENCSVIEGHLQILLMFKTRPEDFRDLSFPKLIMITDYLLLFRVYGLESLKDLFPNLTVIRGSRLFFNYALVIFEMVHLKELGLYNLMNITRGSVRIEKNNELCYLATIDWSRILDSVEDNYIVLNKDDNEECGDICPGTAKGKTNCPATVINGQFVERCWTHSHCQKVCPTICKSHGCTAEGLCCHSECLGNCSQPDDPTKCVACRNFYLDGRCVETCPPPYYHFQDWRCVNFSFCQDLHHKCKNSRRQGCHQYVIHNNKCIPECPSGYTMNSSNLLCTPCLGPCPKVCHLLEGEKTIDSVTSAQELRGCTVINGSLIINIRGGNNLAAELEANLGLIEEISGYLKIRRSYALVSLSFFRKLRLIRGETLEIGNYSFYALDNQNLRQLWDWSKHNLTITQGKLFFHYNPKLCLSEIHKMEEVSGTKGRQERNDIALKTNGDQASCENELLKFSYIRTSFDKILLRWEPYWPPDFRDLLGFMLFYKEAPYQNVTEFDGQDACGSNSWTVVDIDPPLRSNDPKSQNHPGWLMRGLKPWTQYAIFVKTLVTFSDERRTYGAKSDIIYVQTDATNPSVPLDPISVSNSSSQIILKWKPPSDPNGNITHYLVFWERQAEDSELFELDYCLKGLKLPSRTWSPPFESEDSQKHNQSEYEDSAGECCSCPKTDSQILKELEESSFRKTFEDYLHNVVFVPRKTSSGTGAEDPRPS
Insulin receptor (Homo sapiens), sequence (P06213 763-1382 limits assumed): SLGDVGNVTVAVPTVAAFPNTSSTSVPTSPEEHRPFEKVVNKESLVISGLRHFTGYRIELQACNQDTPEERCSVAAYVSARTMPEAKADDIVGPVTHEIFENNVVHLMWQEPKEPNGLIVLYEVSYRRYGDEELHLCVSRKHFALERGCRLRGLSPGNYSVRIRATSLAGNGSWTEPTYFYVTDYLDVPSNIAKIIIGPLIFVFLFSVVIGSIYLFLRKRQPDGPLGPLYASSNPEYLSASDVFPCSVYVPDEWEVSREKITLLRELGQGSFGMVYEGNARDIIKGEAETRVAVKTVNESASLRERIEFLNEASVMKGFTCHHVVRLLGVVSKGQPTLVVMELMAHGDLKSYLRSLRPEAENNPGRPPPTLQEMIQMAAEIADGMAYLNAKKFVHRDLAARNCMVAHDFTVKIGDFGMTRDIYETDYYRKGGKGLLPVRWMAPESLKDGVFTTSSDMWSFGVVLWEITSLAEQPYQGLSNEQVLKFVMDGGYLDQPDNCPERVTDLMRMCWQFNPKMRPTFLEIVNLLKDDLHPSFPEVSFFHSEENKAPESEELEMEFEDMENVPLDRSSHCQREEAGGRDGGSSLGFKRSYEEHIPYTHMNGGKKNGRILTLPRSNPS

Consider `COc1cc2ncnc(Nc3ccc(O)c(Br)c3)c2cc1OC`, for which the residual activity turned out to be 15% in experiment [1]; 79% in [2]; 71% in [3]; 87% in experiment [4]; 81% in experiment [5]; 97% in experiment [6]. Further, the residual activity in experiment [7] was found to be 72%; in experiment [8] it was 97%; in experiment [9] it was 82%; in experiment [10], 114%.
